Test results taken from the supplement of paper PMC4954754.
± gives the uncertainty stated by the source.

Tested on: HEK293T-Rex XBP1-RLuc
Assay: XBP1-RLuc splicing reporter activation, triplicate, relative to 500 nM thapsigargin (% of thapsigargin); higher = stronger IRE1/XBP1s reporter activation
Conditions: 6.8 µM; 18 h; screen: confirmation
Description: (§1)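 HEK293T-Rex cells stably expressing the ERSE-firefly luciferase (BiP promoter, ATF6-preferring) or XBP1-splicing Renilla luciferase (IRE1/XBP1s) reporter, 1536-well plates, compound at 6.8 µM for 18 hr at 37 °C; luminescence read […] and expressed as % activation = 100*(compound - median DMSO)/(median 500 nM thapsigargin - median DMSO). Primary screen was single-pass; confirmation screen in triplicate (mean ± SD).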

Structure (SMILES) | XBP1-RLuc splicing reporter activation
O=C(COC(=O)c1ccc(O)c(O)c1)Nc1nc(-c2ccccc2)cs1 | 18.6 ± 3.9
C=CCn1c(N2CCC(C(=O)NCCc3ccc(O)c(O)c3)CC2)nc2ccccc21 | 33.9 ± 2
CC(=O)N1CCc2c([nH]c3ccccc23)C12CCN(CCCOc1ccccc1)CC2 | 65.9 ± 4
O=C(CC(=O)Nc1ccc2nc3n(c(=O)c2c1)CCCCC3)NCc1ccco1 | 22.3 ± 2.9
Nc1ccc2nc(-c3cc(Cl)c(N)c(Cl)c3)[nH]c2c1 | 13.2 ± 1.2
CCCNC(=O)c1ccc2nc(-c3ccc4[nH]ccc4c3)sc2c1 | -0.994 ± 0.65
CCCCCOc1ccc(N/C(N)=N/c2nc(C)cc(C)n2)cc1 | 159 ± 6.3
N#Cc1c(NC(=O)c2cccc(F)c2)sc2c1CCC2 | 2 ± 0.56
CCOc1cccc(C(=O)Nc2ccc(Br)cn2)c1 | 2.81 ± 1.5
Nc1ccc(-c2nc3cc(N)c(Cl)cc3[nH]2)cc1 | 16 ± 1
O=C(c1ccccc1)c1c(O)ccc2c(C(=O)c3ccccc3)c(O)ccc12 | 15.8 ± 2.8
COc1ccccc1OCC(=O)Nc1cc(C)ccc1O | 19.6 ± 1.9
CCCNC(=O)c1cc(-c2cccs2)on1 | 5.97 ± 0.33
Cc1ccc(/C=N/NC(=O)c2cccc(F)c2)cc1 | 2.01 ± 0.32
Cc1cc2nc(-c3ccc(SCC#N)nc3)[nH]c2cc1C | 2.7 ± 0.91
Cn1cccc1/C=C1/SC(=Nc2ccccc2)NC1=O | 5.98 ± 0.28
CCN1C(=O)/C(=C\c2ccc(O)cc2O)SC1=S | 13.6 ± 1.7
O=[N+]([O-])c1ccc(N/N=C/c2ccccc2O)cc1 | 2.37 ± 0.96
O=C(Nc1ccc(O)cc1)c1c(O)c2c([nH]c1=O)CCCC2 | 19 ± 0.94

Structure (SMILES) | XBP1-RLuc splicing reporter activation
OCCNc1nc(Nc2ccc(Cl)cc2)nc2ccccc12 | 32.6 ± 2.5
O=C(N/N=C/c1ccc(O)c(O)c1)c1cccc(Cl)c1 | 6.18 ± 0.63
O=[N+]([O-])c1ccc(/C=C/c2ccc(O)cc2)cc1 | 19.2 ± 1.3
COc1cccc(Nc2nc(-c3ccc(OC)c(F)c3)cs2)c1 | 1.64 ± 0.88
O=C(NCCCn1ccnc1)c1cc(-c2cccs2)on1 | 7.54 ± 0.78
O=C(NCCc1ccccc1)c1cc(-c2cccs2)on1 | 5.58 ± 1
C(=N/Nc1nnc2c(n1)[nH]c1ccccc12)/c1c[nH]c2ccccc12 | 9.3 ± 1.4
Cc1cc(C)nc(/N=C(\N)Nc2ccc(OCCC(C)C)cc2)n1 | 101 ± 1.1
CCCCNc1ncnc2c1cnn2-c1ccc(Cl)cc1 | 1.56 ± 1.6
O=C1/C(=C/c2ccc(O)c(O)c2)SC(=S)N1c1ccc(O)cc1 | 14.6 ± 1.1
Cc1ccc(O)c(NC(=S)NC(=O)/C=C/c2ccco2)c1 | 1.05 ± 0.43
Cc1cc(C)nc(Nc2nc(-c3ccc(O)c(O)c3)cs2)n1 | 13.9 ± 9.7
COc1ccc(C2C=C3Oc4ccccc4N=C3NN2)cc1 (stereo not given) | 4.19 ± 0.13
O=C1NC(=Nc2ccccc2)S/C1=C/c1ccc(O)c(O)c1 | 20.9 ± 2.1
CC1(C)Cc2ccccc2/C(=C/C(=O)C(=O)N/N=C/c2ccc(O)c(O)c2)N1 | 16.2 ± 2.9
O=C(CCCCCCC(=O)Nc1ccccc1)NO | -3.63 ± 0.95
O=C1/C(=C/c2ccc(O)c(O)c2)Oc2cc(O)ccc21 | 12.6 ± 0.23
CN(C)c1ccc(/C=N/NC(=O)c2cccc(Br)c2)cc1 | 1.93 ± 3.2

Tested on: HEK293T-Rex ERSE-FLuc
Assay: ERSE-FLuc reporter activation, triplicate confirmation, relative to 500 nM thapsigargin (% of thapsigargin); higher = stronger ATF6/ERSE reporter activation
Conditions: 6.8 µM; 18 h; screen: confirmation
Description: as §1

Structure (SMILES) | ERSE-FLuc reporter activation
CC(=O)N1CCc2c([nH]c3ccccc23)C12CCN(CCCOc1ccccc1)CC2 | 44.2 ± 8.7
CCCNC(=O)c1ccc2nc(-c3ccc4[nH]ccc4c3)sc2c1 | 33.4 ± 9.7
Cc1ccc(/C=N/NC(=O)c2cccc(F)c2)cc1 | 27.1 ± 7.8
Cc1cc2nc(-c3ccc(SCC#N)nc3)[nH]c2cc1C | 26.8 ± 1.7
Cn1cccc1/C=C1/SC(=Nc2ccccc2)NC1=O | 37.4 ± 1.9
O=C(Nc1ccc(O)cc1)c1c(O)c2c([nH]c1=O)CCCC2 | 29.7 ± 1.1
O=[N+]([O-])c1ccc(/C=C/c2ccc(O)cc2)cc1 | 28.8 ± 3.3
O=C1NC(=Nc2ccccc2)S/C1=C/c1ccc(O)c(O)c1 | 38.4 ± 10
